Results: PubChem BioAssay (EPA / NIEHS)
Active and inactive are the calls of the source. The calls were made as follows: active = hit-call score of the fitted dose curve at least 0.9, where 1 is the maximum; inactive = score below 0.9.

Each compound was assayed on CYP2C8 (gene 1558) (assay: LTEA_HepaRG_CYP2C8: Life Technologies and Expression Analysis (LTEA) Assay for CYP2C8 using HepaRG (AID 2283483)). Conditions: mRNA level, 48 h; actives raise or lower the signal.
Protocol: LTEA_HepaRG is a cell based, multiplexed-readout assay that uses HepaRG, a human liver cell line, with measurements taken at 48 hours after chemical dosing on a 96-well plate.LTEA_HepaRG_CYP2C8 is one of 102 assay component(s) measured in the LTEA HepaRG cell culture assay. It is a marker of NR mediated metabolism.Data from the assay component LTEA_HepaRG_CYP2C8 was analyzed into 1 endpoint. This assay endpoint, LTEA_HepaRG_CYP2C8, was analyzed with bidirectional fitting relative to DMSO as the negative control and baseline of activity. Using a type of inducible reporter, measures of mRNA induction for gain or loss-of-signal activity can be used to understand regulation of transcription factor activity. To generalize the intended target to other relatable targets, this assay endpoint is annotated to the cyp intended target family, where the subfamily is xenobiotic metabolism.
A total of 1060 chemcials from the ToxCast library were tested in eight-point concentration-response experiments. Cell culture and cytotoxicity assays were conducted at Thermo Fisher Scientific's Custom Services facility (Madison, WI). A single lot of human HepaRG cells (Thermo Fisher Scientific, Frederick, MD) was used for the cell culture experiments. 96-well format collagen type I coated plates of human HepaRG cells were prepared using established methods. Briefly, cryopreserved HepaRG cells were thawed, plated at a density of approximately 100,000 cells/well in HepaRG Thaw, Plate, and General Purpose media (HPRG770, Thermo Fisher Scientific), and incubated for 48 hours. 0.5% DMSO was selected as vehicle control to balance the requisite need of DMSO in HepaRG cultures to maintain differentiation (for example, baseline metabolism, proportions of hepatocytes vs. cholangiocytes), while enabling further hepatic receptor pathway activation (for example, PXR and CAR) in response to chemical exposure. 48 hours after plating, the culture medium was replaced with HepaRG Serum-Free Incudtion Media. Cells were exposed to each test chemical in duplicate and maintained in CO2 incubators for another 48 hours. Chemical plates were thawed to room temperature and 200x concentrations of treatment groups were prepared. 8-point conentration-reponse curves were made with the highest exposure at 100 uM, followed by half-log dilutions, all in 0.5% DMSO. Each test plate contained variouse controls, induction positive controls (1mM phenobarbital), cytotoxicity positive controls ([…] aflatoxin B1), vehicle controls (0.5% DMSO), and total lysis controls (0.5% DMSO). Cell morphology images were taken using an Essen IncuCyte FLR automated microscope, with six 96-well plates imaged in about 24 minutes. Images were captured and exported and JPEG files. Spent culture media was transfered to black-well plates for the LDH assay, and remaining media was sorted at -80 C for later use. Cells were treated with RLT buffer and frozen until shipped for gene expression analysis. Total RNA was isolated from the cell suspension in 75 uL of Buffer RLT (Qiagen, Germantown, MD 20874) by Quintiles/Expression Analysis (Durham, NC) using a custom isolation procedure. Total RNA from each plate well was transferred to a preamplification plate. Fluidigm's 96.96 Dynamic ArrayTM (Fluidigm, Amsterdam, the Netherlands) technology was used for gene expression analyses by quantitative reverse transcription polymerase chain reaction (qRT-PCR, performed by Quintiles/Expression Analysis, Durham, NC)89. Standard TaqManTM Assays (Applied Biosystems/ThermoFisher Scientific, Foster City, CA) were used to assess the expression of 93 genes selected based on their selectivity and sensitivity to important hepatic receptors known to be modulated by environmental chemicals; importance in human hepatocyte functionality; and hepatotoxicity. […]

| Structure (SMILES) | outcome | AC50 |
| --- | --- | --- |
| COc1ccccc1N | inactive | – |
| CC(C)O.CC(C)O.OCCN(CCO)CCO.OCCN(CCO)CCO.[Ti] | inactive | – |
| CCCCCCCCCCCCc1cccc(S(=O)(=O)O)c1 | – | 45 µM (active) |
| Oc1cc(Cl)c(Cl)cc1Cl | inactive | – |
| OCCN(CCO)CCO | inactive | – |
| Clc1cccc(Cl)c1 | inactive | – |
| CN(C)C(=S)S | inactive | – |
| CC(C)(C)c1ccccc1O | – | 6.35 µM (active) |
| O=C(O)C1(c2ccc3c(c2)OC[C@H](Cc2ccc(-c4ccccc4)cc2)[C@H]3O)CCCC1 | inactive | – |
| N#Cc1cccnc1 | inactive | – |
| Clc1cccc(Cl)c1Cl | inactive | – |
| O=C(N[C@H]1CN2CCC1CC2)c1ccc2c(c1)OCCO2 | inactive | – |
| Cc1cc(C)cc(C)c1 | inactive | – |
